# Assay results reported in PubChem BioAssay (NCATS).
# Unmarked numbers belong to inactive results. Records with an inconclusive call do not appear. Activity calls are given as the source filed them. Calls come from the whole dose curve; as a rule, active = well fitted curve in the direction sought with a large enough effect; inconclusive = small, poorly fitted or top-dose-only effect, or another doubt; inactive = no such curve, though single readings can be large; an effect the other way counts as inactive or inconclusive. Where a SMILES comes first, the peptide text is derived from it. [ ]: non-standard residue; d: D form. Ala(indol-2-yl) = N[C@@H](Cc1cc2ccccc2[nH]1)C(=O)O; Aib = CC(C)(N)C(=O)O
# Legend:
# [1] = P-glycoprotein substrates identified in KB-8-5-11 adenocarcinoma cell line, qHTS therapeutic library screen (AID 1346987); note: nearly all actives have a fitted effect of over 65% in size; note: potency is the fitted concentration of half-maximal effect
# Method in brief: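 Human cervical adenocarcinoma KB-8-5-11 cells, selected in colchicine to over-express P-gp and assayed without it, were exposed for 72 h to titrated compounds. An ATP-based luminescent viability signal gave AC50.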
# [2] = Primary qHTS for inhibitors of nuclear receptor binding SET domain protein 2 (NSD2) in an isogenic RCH-ACV NSD2 p.E1099K mutant (9B) (AID 1645876); note: nearly all actives have a fitted effect of over 70% in size; note: potency is the fitted concentration of half-maximal effect
# [3] = Primary qHTS for inhibitors of nuclear receptor binding SET domain protein 2 (NSD2) in an RCH-ACV wild type WT cells (2C) (AID 1645877); note: nearly all actives have a fitted effect of over 70% in size; note: potency is the fitted concentration of half-maximal effect
# [4] = molecular target: Glutathione peroxidase 1 (Homo sapiens) (UniProt P07203); test: Primary qHTS Assay for Inhibitors of Recombinant Selenoprotein Glutathione Peroxidase 1 (GPX1) (AID 1845191); note: nearly all actives have a fitted effect of over 65% in size
# Glutathione peroxidase 1 (Homo sapiens), sequence (P07203 whole entry, looked up): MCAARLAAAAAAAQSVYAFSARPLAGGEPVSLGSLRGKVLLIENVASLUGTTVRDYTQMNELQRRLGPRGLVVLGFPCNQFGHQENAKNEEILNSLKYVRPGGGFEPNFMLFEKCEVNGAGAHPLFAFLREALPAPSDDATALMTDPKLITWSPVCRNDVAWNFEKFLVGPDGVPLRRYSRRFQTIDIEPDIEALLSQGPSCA
# Method in brief: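 GR-coupled readout: NADPH consumption tracked by fluorescence, ex 340/em 450 nm, at t=0 and after 15 min at RT. Final mix 10 nM GPX1, 1 mM GSH, 0.5 mM CHP, 0.5 mM NADPH, 100 nM GR, 0.01% BSA, following 30 min enzyme–compound preincubation.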
# [5] = molecular target: Phospholipid hydroperoxide glutathione peroxidase GPX4 (Homo sapiens) (UniProt P36969); test: Primary qHTS Assay for Inhibitors of Recombinant Selenoprotein Glutathione Peroxidase 4 (GPX4) (AID 1845192); note: % is set by controls: 0 for no effect and ±100 for the full control effect; nearly all actives have a fitted effect of over 65% in size
# Phospholipid hydroperoxide glutathione peroxidase GPX4 (Homo sapiens), sequence (P36969 whole entry, looked up): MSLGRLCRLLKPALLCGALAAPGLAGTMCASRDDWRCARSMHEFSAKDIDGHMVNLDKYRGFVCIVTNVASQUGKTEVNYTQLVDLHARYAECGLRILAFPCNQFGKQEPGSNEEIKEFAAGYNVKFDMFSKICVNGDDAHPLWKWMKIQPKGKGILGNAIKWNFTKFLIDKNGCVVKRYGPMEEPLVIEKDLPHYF
# Method in brief: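 Steps: GPX4 plus compound, 30 min RT; add GR/GSH/NADPH master mix; start with cumene hydroperoxide; read 340/450 nm fluorescence at 0 and 15 min. Finals were 200 nM GPX4, 1 mM GSH, 0.5 mM CHP, 0.5 mM NADPH, 100 nM GR.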
# [6] = molecular target: Luciferin 4-monooxygenase (Photinus pyralis) (UniProt P08659); test: Primary firefly luciferase (FLuc) qHTS assay for identification of artifact compounds. (AID 1845220); conditions: outcome: dose series up to 54.1 µM unless noted;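 note: plate controls were DMSO vehicle for no effect and no enzyme for full effect; nearly all actives have a fitted effect of over 60% in size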
# Method in brief: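 Enzymatic FLuc inhibition assay: compounds pre-exposed to luciferin/ATP (10 uM each) for 15 min, then purified P. pyralis enzyme at 10 nM added. Read-out: luminescence at 5 min.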
# [7] = test system: Nanoluciferase (engineered Oplophorus gracilirostris luciferase); test: Primary Nanoluciferase (NLuc) qHTS assay for identification of artifact compounds. (AID 1845222);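 note: NLuc secreted into diluted conditioned medium of S16 cells; 0% = DMSO and -100% = no enzyme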
# Method in brief: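 S16 cell supernatant NLuc, 1:55; cpds qHTS; 15 min RT dark; Nano-Glo substrate 1:100, 5 min; luminescence; Hill fit of % inhibition.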
# CRL-7250 = normal cell line; test: Cytotoxic Profiling of Annotated Libraries Using Quantitative High-Throughput Screening (AID 1296008); conditions: Five cell lines viability, CellTiter-Glo ATP luminescence, 48-72 h; max response: active compounds read low; note: nearly all actives have a fitted effect of over 60% in size; note: potency is the fitted concentration of half-maximal effect; for max response: % is set by controls: 0 for no effect and ±100 for the full control effect
# Method in brief: (§1)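 Cells exposed to compounds for 48 or 72 hr at 37 degrees Celsius. Viability read as ATP-coupled luminescence with CellTiter-Glo after 10 min at room temperature.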
# HEK293 = test: as above; conditions: Five cell lines viability, CellTiter-Glo ATP luminescence, 48-72 h; max response: active compounds read low
# Method in brief: as §1
# HaCat = test: as above; conditions: Five cell lines viability, CellTiter-Glo ATP luminescence, 48-72 h; max response: active compounds read low
# Method in brief: as §1
# C33A = test: Primary qHTS to identify gynecologic anti-cancer compounds using libraries of approved drugs and bioactive compounds (AID 1345084); conditions: Gynecologic cancer cell panel viability, ATPlite luminescence, 48 h; series mostly up to 57.5 µM; note: nearly all actives have a fitted effect of over 55% in size; note: potency is the fitted concentration of half-maximal effect; for activity change, negative = cytotoxicity: % is set by controls: 0 for no effect and ±100 for the full control effect
# Method in brief: (§2)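 Luminescence from the ATPlite ATP-monitoring reagent indicates viable cell number; lower signal means cytotoxicity. Cells received compound 16 h after seeding and were exposed for 48 h across five concentrations.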
# CASKI = test: as above; conditions: Gynecologic cancer cell panel viability, ATPlite luminescence, 48 h; series mostly up to 57.5 µM
# Method in brief: as §2
# HeLa = test: as above; conditions: Gynecologic cancer cell panel viability, ATPlite luminescence, 48 h; series mostly up to 57.5 µM
# Method in brief: as §2
# Hek293T = test: as above; conditions: Gynecologic cancer cell panel viability, ATPlite luminescence, 48 h, control line for the selectivity index; series mostly up to 57.5 µM
# Method in brief: as §2
# OV90 = test: as above; conditions: Gynecologic cancer cell panel viability, ATPlite luminescence, 48 h; series mostly up to 57.5 µM
# Method in brief: as §2
# PA-1 = test: as above; conditions: Gynecologic cancer cell panel viability, ATPlite luminescence, 48 h; series mostly up to 57.5 µM
# Method in brief: as §2
# Tov112D = test: as above; conditions: Gynecologic cancer cell panel viability, ATPlite luminescence, 48 h; series mostly up to 57.5 µM
# Method in brief: as §2
# NIH3T3 = test: Cytotoxic Profiling of Annotated Libraries Using Quantitative High-Throughput Screening (AID 1296008); conditions: Five cell lines viability, CellTiter-Glo ATP luminescence, 48-72 h; max response: active compounds read low; note: nearly all actives have a fitted effect of over 60% in size; note: potency is the fitted concentration of half-maximal effect; for max response: % is set by controls: 0 for no effect and ±100 for the full control effect
# Method in brief: as §1
# Es-2 = test: Primary qHTS to identify gynecologic anti-cancer compounds using libraries of approved drugs and bioactive compounds (AID 1345084); conditions: Gynecologic cancer cell panel viability, ATPlite luminescence, 48 h; series mostly up to 57.5 µM; note: nearly all actives have a fitted effect of over 55% in size; note: potency is the fitted concentration of half-maximal effect; for activity change, negative = cytotoxicity: % is set by controls: 0 for no effect and ±100 for the full control effect
# Method in brief: as §2
# Tov-21-G = test: as above; conditions: Gynecologic cancer cell panel viability, ATPlite luminescence, 48 h; series mostly up to 57.5 µM
# Method in brief: as §2
structure (smiles),measurement,setting,value
C=C1[C@@H](C)[C@H]2[C@H](Cc3ccccc3)NC(=O)[C@]23[C@H](OC(C)=O)/C=C/[C@](C)(O)C(=O)[C@@H](C)C/C=C/[C@H]3[C@@H]1O,Potency,[1],9.2 µM (active)
same,Potency,[2],0.728 µM (active)
same,Potency,[3],0.258 µM (active)
same,Potency,[4],inactive
same,Potency,[5],inactive
same,outcome,[6],inactive
same,Potency,[7],inactive
same,Potency,CRL-7250,0.259 µM (active)
same,Potency,HEK293,0.731 µM (active)
same,Potency,HaCat,23.1 µM (active)
same,Potency,C33A,inactive
same,Potency,CASKI,inactive
same,Potency,HeLa,inactive
same,Potency,Hek293T,inactive
same,Potency,OV90,1.26 µM (active)
same,Potency,PA-1,1.78 µM (active)
same,Potency,Tov112D,inactive
C[C@H]1O[C@@H](O[C@H]2CC[C@]3(C=O)C4CC[C@]5(C)[C@@H](C6=CC(=O)OC6)CC[C@]5(O)[C@@H]4CC[C@]3(O)C2)C[C@@H](O)[C@@H]1O (stereo partly specified),Potency,[1],0.0502 µM (active)
same,Potency,[2],0.0317 µM (active)
same,Potency,[3],0.0317 µM (active)
same,Potency,[4],inactive
same,Potency,[5],inactive
same,outcome,[6],inactive
same,Potency,[7],inactive
same,Potency,CRL-7250,0.0224 µM (active)
same,Potency,HEK293,0.0252 µM (active)
same,Potency,HaCat,0.502 µM (active)
same,max response,NIH3T3,-1.6%
same,Potency,C33A,0.0891 µM (active)
same,Potency,CASKI,0.355 µM (active)
same,Potency,Es-2,0.141 µM (active)
same,Potency,HeLa,0.126 µM (active)
same,Potency,Hek293T,0.141 µM (active)
same,Potency,OV90,0.316 µM (active)
same,Potency,Tov-21-G,0.126 µM (active)
same,Potency,Tov112D,0.0251 µM (active)
C[C@H]1O[C@@H](n2cnc3c(N)ncnc32)C[C@@H]1O,Potency,[1],inactive
same,Potency,[2],inactive
same,Potency,[3],inactive
same,Potency,[4],inactive
same,Potency,[5],inactive
same,outcome,[6],inactive
same,Potency,[7],inactive
same,max response,CRL-7250,0.373%
same,max response,HEK293,0.909%
same,max response,HaCat,3.49%
same,max response,NIH3T3,1.47%
same,Potency,C33A,inactive
same,Potency,CASKI,inactive
same,Potency,Es-2,inactive
same,Potency,HeLa,inactive
same,Potency,Hek293T,inactive
same,Potency,OV90,inactive
same,Potency,PA-1,inactive
same,Potency,Tov-21-G,inactive
same,Potency,Tov112D,inactive
C[C@H](CCC(=O)O)C[C@H](C)C[C@H](C)C(=O)/C=C(\O)[C@H](C)C[C@H](C)C/C=C/[C@@H](C)[C@@H](O)[C@@H](C)[C@@H](O)C[C@@H]1CC[C@@](C)([C@H]2CC[C@@](C)([C@@H](C)O)O2)O1,Potency,[2],7.09 µM (active)
same,Potency,[3],4.47 µM (active)
same,Potency,[4],inactive
same,Potency,[5],inactive
same,outcome,[6],inactive
same,Potency,[7],inactive
same,Potency,CRL-7250,3.17 µM (active)
same,Potency,HEK293,5.02 µM (active)
same,max response,HaCat,-1.41%
same,Potency,C33A,inactive
same,Potency,CASKI,inactive
same,Potency,Es-2,inactive
same,Potency,HeLa,inactive
same,Potency,Hek293T,inactive
same,Potency,PA-1,inactive
same,Potency,Tov112D,inactive
CC(C)(NC(=O)[C@@H](N)Cc1ccc(O)cc1)C(=O)N[C@@H](Cc1cc2ccccc2[nH]1)C(=O)N[C@@H](Cc1ccccc1)C(=O)O (H-Y[Aib][Ala(indol-2-yl)]F-OH),"activity change, negative = cytotoxicity",[1],5.29% [at 9.29 µM]
same,"activity change, negative = viability loss",[2],-7% [at 9.23 µM]
same,"activity change, negative = cell killing",[3],-2.68% [at 9.23 µM]
same,"activity, negative = inhibition",[4],0.29% [at 9.52 µM]
same,"activity change, negative = inhibition",[5],-0.548% [at 9.73 µM]
same,"activity change, negative = inhibition",[6],1.26% [at 11.6 µM]
same,"activity, negative = inhibition",[7],2.82% [at 11.6 µM]
same,max response,CRL-7250,-5.29%
same,max response,HEK293,-3.45%
same,max response,HaCat,-4.8%
same,"activity change, negative = cytotoxicity",C33A,17.2% [at 11.6 µM]
same,"activity change, negative = cytotoxicity",CASKI,4.29% [at 11.6 µM]
same,"activity change, negative = cytotoxicity",Es-2,0.783% [at 11.6 µM]
same,"activity change, negative = cytotoxicity",HeLa,14.3% [at 11.6 µM]
same,"activity change, negative = cytotoxicity",Hek293T,-0.36% [at 11.6 µM]
same,"activity change, negative = cytotoxicity",OV90,2.67% [at 11.6 µM]
same,"activity change, negative = cytotoxicity",PA-1,2.34% [at 11.6 µM]
same,"activity change, negative = cytotoxicity",Tov-21-G,16.4% [at 11.6 µM]
same,"activity change, negative = cytotoxicity",Tov112D,-10.9% [at 11.6 µM]
